The results in this text go back to PubChem BioAssay (EPA / NIEHS).

Results filed as inconclusive are left out. Calls of active or inactive are those of the source. How the source made its calls, unless noted: active means hit-call score of the fitted dose curve at least 0.9, where 1 is the maximum; inconclusive means response in the unintended direction; inactive means score below 0.9.

The AC50 is the concentration giving half of the maximal activity seen.

The nature of experiment [1]: ATG_CMV_CIS: Attagene CIS-FACTORIAL HepG2 Assay for human CMV (Internal Marker) (AID 2282928; active means hit-call score of the fitted dose curve at least 0.9, where 1 is the maximum; inactive means score below 0.9;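 further: endpoint acts as a background internal control marker rather than a target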). Particulars: HepG2 CMV promoter reporter, transcription factor profiling; actives raise or lower the signal. In short, it runs like this: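 CMV internal-marker background readout in transiently transfected HepG2 cells bearing cis-regulated reporter units. Reporter mRNA is measured 24 h after dosing by RT-PCR and capillary electrophoresis, with bidirectional fitting against DMSO.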

Experiment [2] is described as follows: ATG_AP_1_CIS: Attagene CIS-FACTORIAL HepG2 Assay for human Activator Protein 1 (AP-1) (AID 2282931; active means hit-call score of the fitted dose curve at least 0.9, where 1 is the maximum; inactive means score below 0.9). Particulars: HepG2 Attagene cis-factorial AP-1 reporter mRNA; actives raise or lower the signal. In short, it runs like this:
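We transfected HepG2 cells transiently with a set of cis-regulated reporter transcription units, dosed them for 24 h, and quantified reporter mRNA via RT-PCR and capillary electrophoresis, scoring gain or loss of signal relative to DMSO.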

Experiment [3] can be described thus: ATG_Ets_CIS: Attagene CIS-FACTORIAL HepG2 Assay for human Erythroblast Transformation Specific (ETS) (AID 2282941; active means hit-call score of the fitted dose curve at least 0.9, where 1 is the maximum; inactive means score below 0.9). As to conditions: HepG2 ETS cis-reporter transcription, actives raise or lower the signal. In short, it runs like this: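 HepG2 cells transfected with multiple cis-regulated reporter units measuring endogenous ETS-driven transcription, 24 h after dosing. Reporter mRNA quantified by RT-PCR with capillary electrophoresis; bidirectional fit relative to DMSO.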

For experiment [4], the target named is Hepatocyte nuclear factor 3-beta (Homo sapiens) (UniProt Q9Y261). The experiment is described as follows: ATG_FoxA2_CIS: Attagene CIS-FACTORIAL HepG2 Assay for human Forkhead box A2 (FOXA2) (AID 2282942; active means hit-call score of the fitted dose curve at least 0.9, where 1 is the maximum; inactive means score below 0.9). As to conditions: HepG2 cis-reporter transcription factor activity, 24 h; actives raise or lower the signal. The method, boiled down:
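Multiplexed cis-element reporter assay in transiently transfected HepG2. Twenty-four hours post-dosing, RNA was reverse-transcribed, amplified, FAM-labelled, HpaI-digested and separated by CE. Activity gain or loss relative to DMSO.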

A short description of experiment [5]: ATG_FoxO_CIS: Attagene CIS-FACTORIAL HepG2 Assay for human Forkhead box O (FoxO) (AID 2282943; active means hit-call score of the fitted dose curve at least 0.9, where 1 is the maximum; inactive means score below 0.9). Particulars: HepG2 Attagene cis-reporter, FoxO element, mRNA; actives raise or lower the signal. The method, boiled down:
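Values reflect reporter mRNA induction or loss in HepG2 cells 24 h post-dosing, fitted bidirectionally with DMSO as negative control and baseline. Detection used RT-PCR and fluorescence capillary electrophoresis.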

Experiment [6] can be described thus: ATG_GATA_CIS: Attagene CIS-FACTORIAL HepG2 Assay for human GATA Binding Protein (AID 2282944; active means hit-call score of the fitted dose curve at least 0.9, where 1 is the maximum; inactive means score below 0.9). Particulars: HepG2 GATA cis-element reporter, Attagene multiplex mRNA; actives raise or lower the signal. In short, it runs like this:
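HepG2 cells transiently transfected with multiplexed cis-element reporter units reflecting endogenous transcription factor activity; reporter mRNA measured after 24 h dosing by RT-PCR, 6-FAM labeling, HpaI digestion and capillary electrophoresis. Bidirectional fitting versus DMSO baseline.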

Experiment [7] addresses Paired box protein Pax-6 (Homo sapiens) (UniProt P26367). Put plainly: ATG_Pax6_CIS: Attagene CIS-FACTORIAL HepG2 Assay for human Paired Box 6 (PAX6) (AID 2282956; active means hit-call score of the fitted dose curve at least 0.9, where 1 is the maximum; inactive means score below 0.9). Particulars: HepG2 CIS-FACTORIAL PAX6 reporter transcription, RNA readout; actives raise or lower the signal. The method, boiled down: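 HepG2 cells transiently transfected with cis-promoter-driven multiplexed reporter units sensing endogenous transcription factor activity; 24 h chemical exposure. Reporter mRNA quantified by RT-PCR, 6-FAM labelling, HpaI digestion and capillary electrophoresis; bidirectional fit versus DMSO baseline.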

Experiment [8] can be described thus: ATG_PPRE_CIS: Attagene CIS-FACTORIAL HepG2 Assay for human Peroxisome Proliferator-activated Response Element (PPRE) (AID 2282958; active means hit-call score of the fitted dose curve at least 0.9, where 1 is the maximum; inactive means score below 0.9). Particulars: HepG2 PPRE cis-element reporter, Attagene transcription factor profiling; actives raise or lower the signal. The method, boiled down: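 DMSO served as negative control and baseline for bidirectional curve fitting. Signal came from PPRE-regulated reporter mRNA in HepG2 cells, measured 24 h post-dosing by RT-PCR, 6-FAM primer extension and capillary electrophoresis.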

Experiment [9] is described as follows: ATG_SREBP_CIS: Attagene CIS-FACTORIAL HepG2 Assay for human Sterol Regulatory Element Binding (SREBP) (AID 2282962; active means hit-call score of the fitted dose curve at least 0.9, where 1 is the maximum; inactive means score below 0.9). Particulars: HepG2 Attagene cis-factorial SREBP reporter, mRNA; actives raise or lower the signal. In short, it runs like this: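 HepG2 cells transiently transfected with multiplexed cis-promoter reporter units sensing endogenous transcription factors; reporter mRNA measured 24 h after dosing by RT-PCR, 6-FAM labeling, HpaI digestion and capillary electrophoresis. Bidirectional fit versus DMSO.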

The target of experiment [10] is Oxysterols receptor LXR-beta (Homo sapiens) (UniProt P55055). The experiment is described as follows: ATG_LXRb_TRANS: Attagene TRANS-FACTORIAL HepG2 Assay for human Liver X Receptor beta (LXRb) (AID 2282981). As to conditions: HepG2 Attagene TRANS GAL4-LXRb reporter, mRNA. In short, it runs like this:
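In this TRANS format, exogenous chimeric NR-Gal4 protein activity, not endogenous factors, drives reporter expression in transfected human HepG2 cells. Exposure lasted 24 h; reporter mRNA was read by fluorescent capillary electrophoresis.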

Experiment [11] has as its target Hepatocyte nuclear factor 4-alpha (Homo sapiens) (UniProt P41235). Put plainly: ATG_HNF4a_TRANS: Attagene TRANS-FACTORIAL HepG2 Assay for human Hepatocyte Nuclear Factor 4 alpha (HNF4a) (AID 2282982). As to conditions: HepG2 HNF4a transactivation reporter, mRNA readout. In short, it runs like this: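 Cells used were human HepG2, transiently carrying GAL4-UAS reporter units read out against exogenous NR-GAL4 chimeras. Reporter transcript levels after 24 h dosing were quantified by fluorescent RT-PCR and capillary electrophoresis.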

A short description of experiment [12]: ATG_M_06_TRANS: Attagene TRANS-FACTORIAL HepG2 Assay for M06 Transcription Factor (Internal Marker) (AID 2282983). As to conditions: HepG2 Attagene TRANS M06 internal marker reporter. In short, it runs like this: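 Transfect HepG2 with MRTUs → dose compounds 24 h → isolate RNA, oligo(dT) RT → PCR with reporter primers → 6-FAM primer extension → HpaI digest → CE fragment analysis. Positive direction vs DMSO.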

Experiment [13] is described as follows: ATG_M_32_TRANS: Attagene TRANS-FACTORIAL HepG2 Assay for M32 Transcription Factor (Internal Marker) (AID 2282984).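 Further: transcript level of a background control reporter unit measured by RT-PCR and capillary electrophoresis.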 As to conditions: HepG2 Attagene TRANS M32 internal marker reporter. In short, it runs like this: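 Human hepatoma HepG2, transient MRTU transfection, 24 h treatment. RNA → RT-PCR → fluorescent primer extension → HpaI digest (2 h, 37 C) → CE. Positive-direction fit vs DMSO.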

For experiment [14], the target named is human Peroxisome Proliferator-activated Receptor alpha (PPARa), PPARA (gene 5465) (UniProt Q07869). Put plainly: ATG_PPARa_TRANS: Attagene TRANS-FACTORIAL HepG2 Assay for human Peroxisome Proliferator-activated Receptor alpha (PPARa) (AID 2283001). In short, it runs like this:
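Gain-of-signal endpoint: reporter mRNA induction relative to DMSO, detected by fluorescent RT-PCR and capillary electrophoresis. HepG2 cells transiently carried GAL4-UAS-driven reporter units plus NR-Gal4 fusion; exposure lasted 24 h.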

Experiment [15] concerns the target Nuclear receptor subfamily 4 group A member 2 (Homo sapiens) (UniProt P43354). Put plainly: ATG_NURR1_TRANS: Attagene TRANS-FACTORIAL HepG2 Assay for human Nuclear Receptor Related Protein 1 (NURR1) (AID 2282985). As to conditions: HepG2 Attagene TRANS reporter, mRNA readout. The method, boiled down: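 After 24 h chemical dosing, total RNA from transiently transfected HepG2 cells was reverse-transcribed and reporter cDNA PCR-amplified, FAM-labelled and analysed by capillary electrophoresis. Activity fitted in positive direction, DMSO as negative control.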

For experiment [16], the target named is Retinoic acid receptor RXR-alpha (Homo sapiens) (UniProt P19793). Put plainly: ATG_RXRa_TRANS: Attagene TRANS-FACTORIAL HepG2 Assay for human Retinoid X Receptor alpha (RXRa) (AID 2283012). In short, it runs like this: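 Transient transfection of human HepG2 with multiple GAL4-UAS reporter constructs; 24 h compound exposure; total RNA isolated, reverse-transcribed, PCR-amplified, 6-FAM labelled, HpaI-cut, resolved by capillary electrophoresis. Positive-direction fit versus DMSO.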
Sequence of Retinoic acid receptor RXR-alpha (Homo sapiens) (P19793 whole entry, looked up, the tested form may be a part): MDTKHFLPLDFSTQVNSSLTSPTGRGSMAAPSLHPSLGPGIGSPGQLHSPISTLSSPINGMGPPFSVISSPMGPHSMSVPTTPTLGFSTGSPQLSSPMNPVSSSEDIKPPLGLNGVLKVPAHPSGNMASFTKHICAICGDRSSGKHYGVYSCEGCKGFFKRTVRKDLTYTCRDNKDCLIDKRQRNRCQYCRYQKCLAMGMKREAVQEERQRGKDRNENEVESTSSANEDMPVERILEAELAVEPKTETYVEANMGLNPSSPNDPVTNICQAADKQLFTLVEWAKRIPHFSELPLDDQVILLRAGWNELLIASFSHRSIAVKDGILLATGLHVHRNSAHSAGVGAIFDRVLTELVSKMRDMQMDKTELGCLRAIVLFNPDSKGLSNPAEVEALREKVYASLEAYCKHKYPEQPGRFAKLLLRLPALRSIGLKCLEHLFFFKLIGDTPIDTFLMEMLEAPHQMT

Experiment [17] has as its target human Thyroid Receptor alpha (THRa1), THRA (gene 7067) (UniProt P10827). The experiment is described as follows: ATG_THRa1_TRANS: Attagene TRANS-FACTORIAL HepG2 Assay for human Thyroid Receptor alpha (THRa1) (AID 2283014). The method, boiled down: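 Reporter transcript induction, read by capillary electrophoresis of 6-FAM-labelled RT-PCR products, reflects activity of a transfected THRa1-Gal4 fusion in HepG2 liver cells. Cells were dosed for 24 h; activity was fitted in the positive direction against DMSO.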

The target of experiment [18] is Cellular tumor antigen p53 (Homo sapiens) (UniProt P04637). The experiment is described as follows: TOX21_p53_BLA_p2_ratio: Tox21 HCT-116 p53 Agonism Beta-lactamase Assay, Ratio, Phase 2 (AID 2283592). In short, it runs like this:
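HCT116 p53-bla; 4000 cells/well; 5 h pre-incubation; cpd in DMSO, 217-fold dilution; 16 h 37C/5% CO2; CCF4-AM 2 h RT; Ex 405, Em 460/530 ratio; DMSO = baseline; positive fitting direction.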

For experiment [19] the target is unchanged. The experiment is described as follows: TOX21_p53_BLA_p5_ratio: Tox21 HCT-116 p53 Agonism Beta-lactamase Assay, Ratio, Phase 5 (AID 2283599). In short, it runs like this:
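HCT-116 cells carrying a p53-inducible beta-lactamase reporter were seeded at 4000 cells/well and dosed after 5 h with compound in DMSO (217-fold dilution). After 16 h at 37C, CCF4-AM substrate was added for 2 h, and the 460/530 nm emission ratio was scored as gain-of-signal versus DMSO.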

A short description of experiment [20]: TOX21_p53_BLA_p5_viability: Viability Assessment in the Tox21 HCT-116 p53 Agonism Beta-lactamase Assay, Phase 5 (AID 2283600). The method, boiled down:
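4000 cells/well; 5 h pre-incubation; DMSO compounds pin-transferred, 217-fold dilution; 16 h, 37C/5% CO2; CCF4-AM 2 h RT; CellTiter-Glo 30 min RT; luminescence.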

Sequence of human Thyroid Receptor alpha (THRa1), THRA (gene 7067) (P10827 whole entry, looked up, the tested form may be a part): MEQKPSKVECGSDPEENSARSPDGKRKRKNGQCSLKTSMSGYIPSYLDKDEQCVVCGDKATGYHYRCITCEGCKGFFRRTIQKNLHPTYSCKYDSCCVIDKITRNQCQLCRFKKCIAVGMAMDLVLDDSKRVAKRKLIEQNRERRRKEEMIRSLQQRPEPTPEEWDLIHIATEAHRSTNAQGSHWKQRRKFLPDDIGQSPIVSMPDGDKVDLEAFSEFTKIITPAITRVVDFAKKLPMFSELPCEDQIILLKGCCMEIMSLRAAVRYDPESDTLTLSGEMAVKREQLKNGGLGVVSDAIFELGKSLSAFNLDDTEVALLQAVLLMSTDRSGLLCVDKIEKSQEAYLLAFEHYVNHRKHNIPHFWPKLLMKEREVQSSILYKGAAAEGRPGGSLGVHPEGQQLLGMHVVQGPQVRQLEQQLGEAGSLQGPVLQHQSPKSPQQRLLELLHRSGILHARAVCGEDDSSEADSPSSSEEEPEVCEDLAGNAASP
Sequence of human Peroxisome Proliferator-activated Receptor alpha (PPARa), PPARA (gene 5465) (Q07869 whole entry, looked up, the tested form may be a part): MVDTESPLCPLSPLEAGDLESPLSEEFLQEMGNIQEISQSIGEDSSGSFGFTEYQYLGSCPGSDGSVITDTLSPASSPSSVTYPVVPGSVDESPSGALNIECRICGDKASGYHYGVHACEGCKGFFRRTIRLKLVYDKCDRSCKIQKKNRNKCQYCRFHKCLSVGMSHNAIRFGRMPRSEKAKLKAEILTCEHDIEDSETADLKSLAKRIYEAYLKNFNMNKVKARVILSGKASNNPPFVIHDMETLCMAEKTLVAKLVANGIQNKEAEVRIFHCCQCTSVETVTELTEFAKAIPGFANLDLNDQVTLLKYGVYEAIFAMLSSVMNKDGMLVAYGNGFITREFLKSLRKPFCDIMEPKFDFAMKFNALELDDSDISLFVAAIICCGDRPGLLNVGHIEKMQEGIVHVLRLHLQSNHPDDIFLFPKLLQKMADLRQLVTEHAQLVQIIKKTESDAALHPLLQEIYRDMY
Sequence of Hepatocyte nuclear factor 3-beta (Homo sapiens) (Q9Y261 whole entry, looked up): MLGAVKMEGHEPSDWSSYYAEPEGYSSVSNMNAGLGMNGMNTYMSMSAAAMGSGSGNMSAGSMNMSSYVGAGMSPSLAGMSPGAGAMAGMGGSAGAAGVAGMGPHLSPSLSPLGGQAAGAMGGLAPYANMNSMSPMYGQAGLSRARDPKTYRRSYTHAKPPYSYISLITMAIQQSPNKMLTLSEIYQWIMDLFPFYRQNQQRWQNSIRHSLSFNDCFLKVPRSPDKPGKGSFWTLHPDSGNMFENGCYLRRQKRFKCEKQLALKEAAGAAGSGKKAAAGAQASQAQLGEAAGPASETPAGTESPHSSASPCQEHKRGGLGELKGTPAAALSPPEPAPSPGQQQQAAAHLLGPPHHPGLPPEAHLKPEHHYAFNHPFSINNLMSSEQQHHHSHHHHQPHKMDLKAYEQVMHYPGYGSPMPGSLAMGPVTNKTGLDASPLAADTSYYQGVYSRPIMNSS
Sequence of Hepatocyte nuclear factor 4-alpha (Homo sapiens) (P41235 whole entry, looked up, the tested form may be a part): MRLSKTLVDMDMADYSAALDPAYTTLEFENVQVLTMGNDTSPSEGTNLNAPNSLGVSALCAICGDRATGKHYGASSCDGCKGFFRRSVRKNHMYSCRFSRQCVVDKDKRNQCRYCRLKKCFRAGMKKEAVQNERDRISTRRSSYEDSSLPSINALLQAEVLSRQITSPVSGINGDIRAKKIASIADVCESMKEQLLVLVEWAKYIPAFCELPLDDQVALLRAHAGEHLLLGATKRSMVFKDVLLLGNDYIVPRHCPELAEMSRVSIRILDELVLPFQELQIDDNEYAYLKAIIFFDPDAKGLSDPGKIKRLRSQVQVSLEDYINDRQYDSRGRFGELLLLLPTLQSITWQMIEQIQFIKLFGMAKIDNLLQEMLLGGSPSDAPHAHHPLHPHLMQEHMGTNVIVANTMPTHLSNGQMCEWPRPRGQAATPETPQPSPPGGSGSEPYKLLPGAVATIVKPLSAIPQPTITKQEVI
Sequence of Oxysterols receptor LXR-beta (Homo sapiens) (P55055 whole entry, looked up, the tested form may be a part): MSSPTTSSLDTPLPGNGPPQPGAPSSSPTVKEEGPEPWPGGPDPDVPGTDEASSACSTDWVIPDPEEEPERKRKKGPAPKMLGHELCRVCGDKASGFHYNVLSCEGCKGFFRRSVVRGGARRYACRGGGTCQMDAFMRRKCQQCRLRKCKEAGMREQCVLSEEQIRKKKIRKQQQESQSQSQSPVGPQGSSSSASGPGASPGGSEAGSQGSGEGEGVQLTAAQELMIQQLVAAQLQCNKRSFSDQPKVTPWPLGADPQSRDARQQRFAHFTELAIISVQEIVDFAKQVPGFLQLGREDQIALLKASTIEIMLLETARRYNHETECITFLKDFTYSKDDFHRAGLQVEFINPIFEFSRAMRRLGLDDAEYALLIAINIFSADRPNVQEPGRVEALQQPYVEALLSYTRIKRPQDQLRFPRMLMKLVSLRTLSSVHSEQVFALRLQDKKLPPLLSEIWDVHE
Sequence of Cellular tumor antigen p53 (Homo sapiens) (P04637 whole entry, looked up): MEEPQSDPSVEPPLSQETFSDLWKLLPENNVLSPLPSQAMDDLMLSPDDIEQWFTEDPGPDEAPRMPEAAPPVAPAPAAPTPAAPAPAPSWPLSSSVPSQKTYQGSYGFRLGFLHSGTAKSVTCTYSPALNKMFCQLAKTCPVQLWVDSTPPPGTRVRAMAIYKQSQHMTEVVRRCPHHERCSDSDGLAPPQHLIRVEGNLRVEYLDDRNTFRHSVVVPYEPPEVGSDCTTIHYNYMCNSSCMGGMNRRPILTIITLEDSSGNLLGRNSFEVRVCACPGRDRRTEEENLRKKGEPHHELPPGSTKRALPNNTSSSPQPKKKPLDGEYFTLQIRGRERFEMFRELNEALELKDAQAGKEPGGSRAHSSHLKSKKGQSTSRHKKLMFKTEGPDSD
Sequence of Paired box protein Pax-6 (Homo sapiens) (P26367 whole entry, looked up): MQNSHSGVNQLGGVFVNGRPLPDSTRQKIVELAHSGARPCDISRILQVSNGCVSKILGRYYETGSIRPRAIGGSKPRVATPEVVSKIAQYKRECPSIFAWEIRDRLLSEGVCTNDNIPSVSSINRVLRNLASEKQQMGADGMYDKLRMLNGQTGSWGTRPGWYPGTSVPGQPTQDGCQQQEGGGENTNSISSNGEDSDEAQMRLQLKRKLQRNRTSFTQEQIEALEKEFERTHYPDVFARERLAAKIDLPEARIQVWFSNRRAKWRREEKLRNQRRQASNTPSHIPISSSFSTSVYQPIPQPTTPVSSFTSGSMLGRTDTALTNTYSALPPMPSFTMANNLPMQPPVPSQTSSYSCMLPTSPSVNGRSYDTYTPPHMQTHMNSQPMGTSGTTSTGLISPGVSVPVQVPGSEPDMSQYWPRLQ
Sequence of Nuclear receptor subfamily 4 group A member 2 (Homo sapiens) (P43354 whole entry, looked up): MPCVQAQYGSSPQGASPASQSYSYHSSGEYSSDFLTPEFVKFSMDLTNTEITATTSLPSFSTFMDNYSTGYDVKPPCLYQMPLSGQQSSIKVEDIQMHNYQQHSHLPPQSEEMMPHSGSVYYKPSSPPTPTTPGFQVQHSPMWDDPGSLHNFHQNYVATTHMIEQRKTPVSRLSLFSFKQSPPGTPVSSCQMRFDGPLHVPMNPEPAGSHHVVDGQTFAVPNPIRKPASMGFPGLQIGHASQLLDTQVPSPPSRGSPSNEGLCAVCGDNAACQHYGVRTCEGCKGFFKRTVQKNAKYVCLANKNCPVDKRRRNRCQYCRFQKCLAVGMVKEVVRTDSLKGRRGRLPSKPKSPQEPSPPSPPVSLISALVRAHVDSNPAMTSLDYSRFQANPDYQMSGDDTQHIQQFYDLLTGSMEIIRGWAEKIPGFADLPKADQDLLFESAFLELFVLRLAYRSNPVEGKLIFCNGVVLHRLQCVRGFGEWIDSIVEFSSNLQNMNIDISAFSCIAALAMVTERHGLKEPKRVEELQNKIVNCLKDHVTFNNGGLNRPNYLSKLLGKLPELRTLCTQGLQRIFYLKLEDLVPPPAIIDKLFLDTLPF

`CN(N=O)c1ccccc1`: the compound was called inactive in experiment [1], in [2], in experiment [3], in [4], in [5] and in experiment [6]. Besides, the compound was called inactive in [7], in [8], in [9], in experiment [10], in experiment [11] and in [12]. In addition, the result in experiment [13] and in experiment [14] was inactive.
`C[N+](C)(C)CC(=O)[O-]`: the compound was classed as inactive in [2], in experiment [3], in [4], in [5], in experiment [6] and in experiment [8]. For the same compound, the result in [9], in [12], in experiment [15], in experiment [14], in experiment [16] and in [17] was inactive.
As for `CCCC=NO`, the result in experiment [2], in [3], in experiment [5], in [6], in [9] and in experiment [10] was inactive. Besides, the compound was called inactive in [11], in experiment [14], in experiment [16], in experiment [17], in experiment [18] and in experiment [19]. In [20], the result was inactive.
For the compound `CCCCCCCCCCCC#N`, the AC50 in [2] is 73.6 µM (active). Further, the outcome in experiment [4], in experiment [5], in experiment [6], in experiment [7], in [8] and in [13] was inactive. Besides, the outcome in [15], in [14], in experiment [16], in experiment [17], in experiment [18] and in experiment [19] was inactive. For the same compound, the compound was called inactive in experiment [20].
With `c1ccc2c(c1)CCCC2`, the compound was called inactive in experiment [1], in [2], in experiment [3], in experiment [4], in [5] and in experiment [6]. Besides, the result in experiment [9], in experiment [10], in experiment [11], in experiment [13], in experiment [16] and in experiment [18] was inactive. For the same compound, the outcome in [19] and in experiment [20] was inactive.
